# Screening results deposited in PubChem by National Center for Advancing Translational Sciences (NCATS).
# SW480 rerep: induces DNA re-replication in SW480 colon adenocarcinoma cells. Potency, µM (doses to about 46.1 µM), without a hit: at the top dose re-replication activation, usual class: activators. SW480 DNA re-replication, Hoechst DNA content imaging, 48 h. 1.8% of 340,000 active. AID 624297; note: potency is the fitted concentration of half-maximal effect; % of control where 0% means no effect; nearly all actives have a fitted effect of over 55% in size
#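 Image-based read-out: total Hoechst fluorescence of nuclei (405 nm excitation, 500-530 nm emission), with hits raising the fraction of high-intensity nuclei. SW480 colon cells incubated 48 hr with compounds at 37 C.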
# KB-V1 MDR tox: kills drug-selected multidrug resistant KB-V1 cells. 3.4% of 400,000 active. KB-V1 MDR cells viability, CellTiter-Glo, 72 h. Potency, µM (top dose mostly 46.1 µM), hits mostly cytotoxic. AID 1347076; note: potency is the fitted concentration of half-maximal effect; % is set by controls: 0 for no effect and ±100 for the full control effect; nearly all actives have a fitted effect of over 60% in size
#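 Following 72 h at 37 degrees C with compound, KB-V1 cell viability was read by CellTiter-Glo luminescence, medium being phenol-red-free DMEM plus 10% FBS; concentration-response parameters came from normalized, curve-fitted qHTS data.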
# KB-3-1 cytotox: KB-3-1 parental cell cytotoxicity; 1.4% of 400,000 active; KB-3-1 viability, CellTiter-Glo ATP luminescence, 72 h; Potency, µM (titrated, usually from 46.1 µM), hits mostly cytotoxic; note: potency is the fitted concentration of half-maximal effect; % is set by controls: 0 for no effect and ±100 for the full control effect; nearly all actives have a fitted effect of over 60% in size
#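 Parental KB-3-1 adenocarcinoma cells in phenol-red-free DMEM with 10% FBS were pin-treated with compounds at several concentrations, incubated 72 h at 37 °C, and viability read by CellTiter-Glo luminescence; concentration-effect curves were fitted after normalization.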
# KCNH2 3.1 block: blocks the human KCNH2 3.1 channel isoform; AID 720553; U2OS KCNH2 3.1, thallium flux FluxOr; hits give low values; activity change, % (tested at about 1.8 µM); 0.95% of 340,000 active;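 active = maximum activity change below -70%; inconclusive = maximum activity change from -70% to -50%; inactive = maximum activity change above -50%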;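 note: thallium influx rate constant from kinetic fluorescence after stimulation buffer; % is set by controls: 0 for no effect and ±100 for the full control effect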
#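 Thallium flux read-out: FluxOr dye with Red40 quencher in HBSS/HEPES, 45 min at RT. Rate constants from kinetic reads were normalized to positive and negative DMSO controls. Cells: U2OS virally expressing the 3.1 isoform.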
# hERG WT inh: inhibitors of human wildtype KCNH2 potassium channel. Q12809. U2OS, BacMam KCNH2, thallium flux FluxOr; hits give low values. activity change, % at 1.84 µM. 0.37% of 340,000 active. AID 720551;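 active = maximum activity change below -70%; inconclusive = maximum activity change between -70% and -50%; inactive = maximum activity change above -50%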; note: % is set by controls: 0 for no effect and ±100 for the full control effect
#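 U2OS cells transduced with wild-type KCNH2 virus are loaded with FluxOr dye for 45 min, and thallium flux is measured in kinetic reads before and after stimulation buffer. Rate constants are normalized to DMSO controls.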
# MCF10A rereplic: induces DNA re-replication in MCF 10a normal breast cells | 2.9% of 350,000 active | Potency, µM (series often up to 46.1 µM), without a hit: top-dose activity, positive = re-replication, most hits filed as activators | MCF 10A DNA re-replication, Hoechst nuclear intensity, 48 h; note: potency is the fitted concentration of half-maximal effect; % of control where 0% means no effect; nearly all actives have a fitted effect of over 50% in size
# The depositor's hits bear a star; i = inactive; ? = inconclusive; nt = no result shown; [ ] = remark or other dose. Compounds with a hit are over-represented: about 7.6% of the library has one in this group of screens. Unless noted, calls come from the whole dose curve; as a rule, active = well fitted curve in the direction sought with a large enough effect; inconclusive = small, poorly fitted or top-dose-only effect, or another doubt; inactive = no such curve, though single readings can be large; an effect the other way counts as inactive or inconclusive.
SMILES,SW480 rerep,KB-V1 MDR tox,KB-3-1 cytotox,KCNH2 3.1 block,hERG WT inh,MCF10A rereplic
CC(=O)c1c(C)[nH]c(C(=O)COC(=O)Cc2ccccc2F)c1C,-2%,i,i,2,2,6%
O=C(NCCc1cccs1)C1CC(c2c(Cl)cccc2Cl)=NO1 (stereo not given),12%,i,i,6,2,1%
O=C(NCCS(=O)(=O)c1ccc(Br)cc1)c1ccc(F)cc1,-6%,?,i,16,-251*,5%
C=C(C)CNC(=S)Nc1cccc2cnccc12,1%,i,i,-4,-2,9%
O=C(CSc1ncnc2c1nnn2-c1ccc(F)cc1)NCc1ccco1,-8%,i,i,-2,0,?
COc1ccc(CCN(C)C2CCCN(S(=O)(=O)c3ccc(C)cc3)C2)cc1OC (stereo not given),-5%,i,i,-83*,-31,5%
CCOc1ccc(NC(=O)c2cc3n(n2)C(C(F)(F)F)CC(c2ccco2)N3)cc1 (stereo not given),-14%,i,i,-8,-10,?
CCN1C=C(Cc2ccccc2C)C2=C(C1)C(c1ccccc1C)C(C#N)=C(N)O2 (stereo not given),?,21µM*,?,-11,9,?
COc1cccc2cc(-c3nnc(-c4ccccc4)o3)c(=O)oc12,?,i,i,nt,3,1%
O=C(OCc1ccc(Br)cc1)c1cc([N+](=O)[O-])ccc1N1CCOCC1,nt,1.3µM*,5.8µM*,-9,-11,nt
O=C(OCC(=O)N1CCN(C(=O)c2ccco2)CC1)c1cc(-c2cccc(Br)c2)nc2ccccc12,10%,16µM*,i,-17,11,?
CCOC(=O)C1(CCOc2ccccc2)CCN(Cc2ccc(NC(C)=O)cc2)CC1,?,?,i,?,2,9%
CCOc1ccc(N(C)S(=O)(=O)c2cc(-c3cc(C)no3)ccc2CC)cc1,23%,i,i,-3,7,?
O=C(c1ccccn1)N1N=C2/C(=C/c3ccccc3)CCCC2C1c1ccccc1 (stereo not given),?,i,i,-21,5,0%
COc1ccc(C2c3ccc4ccccc4c3Oc3ncn(CCO)c(=N)c32)cc1 (stereo not given),?,i,i,7,0,?
CCCC(C(=O)NC1CCCC1)N(C(=O)c1snc(C(N)=O)c1N)c1ccc(OCC)cc1 (stereo not given),1%,i,i,-14,12,?
O=[N+]([O-])c1ccc(/C=N/n2c(CO)nc3ccccc32)s1,3.3µM*,i,?,5,-17,14%
CC(/C=C/c1ccco1)=N\NC(=O)CNc1cccc(C)c1,7%,i,i,-80*,-1,0%
CCc1ccc(OCC(=O)Nc2ccc(-c3cc4ccccc4oc3=O)c(OC)c2)cc1,2.3µM*,?,?,-27,0,-37%
COc1ccc(-c2cc(-c3nnc(COC(=O)CC4CCCC4)o3)c3ccccc3n2)cc1OC,?,i,i,0,0,15µM*
O=C(Nc1ccc2ccccc2c1)Nc1nnc(-c2ccc(Cl)cc2)s1,nt,i,i,nt,nt,nt
CN1OC[C@@H]2CN(S(=O)(=O)c3cccc4ccccc34)[C@H](c3ccc(-c4ccccc4)cc3)C[C@@H]21,nt,i,?,3,-1,nt
CCOC(=O)C(C)Sc1nnc2c3ccccc3n(C)c2n1 (stereo not given),-8%,i,i,-14,-17,1.8µM*
CC(C)Cn1c(=O)c2c(nc3n2CCCN3CCc2ccccc2)n(C)c1=O,1%,10µM*,i,-24,-4,11%
CC1CCN(CC(CS(=O)(=O)c2ccc([N+](=O)[O-])cc2)N2CCC(C)CC2)CC1 (stereo not given),2.9µM*,?,5.2µM*,36,-1,1.8µM*
SMILES,SW480 rerep,KB-V1 MDR tox,KB-3-1 cytotox,KCNH2 3.1 block,hERG WT inh,MCF10A rereplic
O=C(COC(=O)c1ccc(Cl)c(S(=O)(=O)NCc2ccccc2)c1)NCC1CCCO1 (stereo not given),-2%,i,i,1,-4,14%
COc1ccc(Nc2nc(N)c(C(=O)c3ccc(F)cc3)s2)cc1,4.1µM*,1.3µM*,?,4,0,2.6µM*
COc1ccc(C(=O)/C=C/C(=O)N(Cc2ccc(F)cc2)C(C(=O)NC2CCCCC2)c2ccncc2)c(O)c1 (stereo not given),?,0.73µM*,?,-4,-8,9%
O=C(NCc1cccs1)C1CC(c2ccc(Cl)cc2)=NO1 (stereo not given),?,?,?,7,-2,9.2µM*
O=C1CCCC2=C1C(c1ccsc1)CC(=O)N2c1ccccc1 (stereo not given),11%,13µM*,i,-1,-1,14%
CCOc1ccccc1NC(=O)CCSc1nc2n[nH]c(C)c2c(=N)n1-c1ccccc1Cl,?,?,i,-9,-3,13µM*
CCOC(=O)CN(C(=O)Cn1nnc(-c2ccc(C)cc2)n1)C(CC)C(=O)NC1CCCC1 (stereo not given),1%,4.1µM*,i,0,17,1%
CO/N=C/C(=N\Nc1cc(OC)cc(OC)c1)C(=O)c1ccccc1,0%,i,?,-8,4,-1%
CCOC(=O)c1cc(S(=O)(=O)N2CCc3ccccc32)cn1C,-1%,i,i,-7,-18,5%
FC(F)(F)c1ccc(N2CCOCC2)c(Nc2nc3ccccc3n3cnnc23)c1,?,?,?,-24,-8,23µM*
O=C(CSc1nnc(Cn2nnc3ccccc32)o1)N(Cc1ccc(Cl)cc1)c1ccccc1,3%,i,13µM*,-8,-8,-15%
Cc1cc(-c2cc(-c3ccc(Cl)cc3)on2)nc(NC2CCCC2)n1,93%,i,i,-4,-5,?
NS(=O)(=O)c1cccc(NC(=O)COC(=O)c2ccc(S(=O)(=O)N3CCOCC3)cc2)c1,-8%,i,i,-10,0,-2%
COc1cc(OC)cc(C(=O)Nc2ccccc2C(=O)NCc2cccnc2)c1,-2%,i,i,3,-2,?
O=C(NCCO)C(=O)NCC1OCCCN1S(=O)(=O)c1ccc2c(c1)OCCO2 (stereo not given),-2%,i,i,-4,8,1%
